{
  "source": "PubChem BioAssay",
  "key": {"[1]": {"system": "XIP peptide (Xip251-270) binding", "experiment": "small-molecule binders of XIP peptide, primary screen, biochemical, small-molecule microarray, fluorescence 635/667 nm, 0.1 µg/mL protein (AID 1182)", "conditions": "fluorescent protein binding, 635 nm, higher = more signal, called active from +8 up or from −8 down"}, "XIP peptide (Xip251-270)": {"system": "XIP peptide (Xip251-270)", "experiment": "small-molecule binders of XIP peptide, primary screen, biochemical, small-molecule microarray, fluorescence 635/667 nm, 0.5 µg/mL protein (AID 1183)", "conditions": "small-molecule microarray binding, fluorescence 635 nm; higher = more signal"}, "[2]": {"experiment": "Plasmodium falciparum growth inhibition, primary screen, strain 3D7, DAPI fluorescence, 100 nL (AID 1184);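 note: parasites grown inside human red blood cells in medium with human serum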", "conditions": "P. falciparum 3D7 growth, 3 d, higher = more signal"}, "[3]": {"molecular_target": "Homeobox protein Hox-A13 (Mus musculus) (UniProt Q62424)", "sequence (Q62424 whole entry, looked up)": "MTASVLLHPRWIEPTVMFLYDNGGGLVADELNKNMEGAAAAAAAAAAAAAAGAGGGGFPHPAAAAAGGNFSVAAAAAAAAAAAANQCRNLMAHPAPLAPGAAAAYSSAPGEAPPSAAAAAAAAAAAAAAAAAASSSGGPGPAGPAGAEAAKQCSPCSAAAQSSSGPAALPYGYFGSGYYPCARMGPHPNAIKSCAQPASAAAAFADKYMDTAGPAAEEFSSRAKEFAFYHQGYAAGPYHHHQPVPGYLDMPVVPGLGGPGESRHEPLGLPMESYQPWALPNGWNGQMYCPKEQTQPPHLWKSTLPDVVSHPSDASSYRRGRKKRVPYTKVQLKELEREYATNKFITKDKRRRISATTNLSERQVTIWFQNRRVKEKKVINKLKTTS", "experiment": "inhibitors of HoxA13-DNA binding, primary screen, biochemical, fluorescence polarization, labeled oligonucleotide (AID 1185)", "conditions": "15 min, higher = more signal, called active from +8 up or from −8 down"}},
  "note": "Activity calls are given as the source filed them.",
  "data": [
    {"smiles": "COc1cccc([C@H]2Oc3ccc(OC)cc3C(=NOC[C@@H](C)[C@H](OCc3ccccc3)C(C)C)[C@@H]2O)c1", "values": [
      {"measurement": "composite z-score", "setting": "[1]", "value": "0.305 (inactive)"},
      {"measurement": "composite z-score", "setting": "XIP peptide (Xip251-270)", "value": -0.724},
      {"measurement": "z-score", "setting": "[2]", "value": -0.157},
      {"measurement": "z-score", "setting": "[3]", "value": "-0.308 (inactive)"}
    ]},
    {"smiles": "CC(C)[C@@H](OCc1ccccc1)[C@H](C)C=NOC[C@@H](O)COCc1ccco1", "values": [
      {"measurement": "composite z-score", "setting": "[1]", "value": "-0.0277 (inactive)"},
      {"measurement": "composite z-score", "setting": "XIP peptide (Xip251-270)", "value": -0.273},
      {"measurement": "z-score", "setting": "[2]", "value": 1.4},
      {"measurement": "z-score", "setting": "[3]", "value": "-2.74 (inactive)"}
    ]},
    {"smiles": "Cn1c(=O)n2n(c1=O)[C@H]1[C@H](O)[C@@H]3O[C@@H]3C(=O)[C@H]1CC2", "values": [
      {"measurement": "composite z-score", "setting": "[1]", "value": "0.151 (inactive)"},
      {"measurement": "composite z-score", "setting": "XIP peptide (Xip251-270)", "value": 0.186},
      {"measurement": "z-score", "setting": "[2]", "value": 0.551},
      {"measurement": "z-score", "setting": "[3]", "value": "0.336 (inactive)"}
    ]},
    {"smiles": "COC(=O)CC=C[C@@H](C)[C@@H](C=NO[C@@H](C)c1cc(-c2c(C)cc(C)cc2C)no1)NS(=O)(=O)c1ccc(C)cc1", "values": [
      {"measurement": "composite z-score", "setting": "[1]", "value": "-0.105 (inactive)"},
      {"measurement": "composite z-score", "setting": "XIP peptide (Xip251-270)", "value": -0.91},
      {"measurement": "z-score", "setting": "[2]", "value": -0.842},
      {"measurement": "z-score", "setting": "[3]", "value": "-2.92 (inactive)"}
    ]},
    {"smiles": "C[C@@H](c1ccccc1)N1C(=O)[C@H]2[C@H]3[C@H](O)[C@H](O)CC(=NO[C@@H]4O[C@H](CO)[C@@H](O)[C@H](O)[C@H]4O)[C@H]3CC[C@H]2C1=O", "values": [
      {"measurement": "composite z-score", "setting": "[1]", "value": "-0.0033 (inactive)"},
      {"measurement": "composite z-score", "setting": "XIP peptide (Xip251-270)", "value": 0.216},
      {"measurement": "z-score", "setting": "[2]", "value": -0.648},
      {"measurement": "z-score", "setting": "[3]", "value": "-0.285 (inactive)"}
    ]},
    {"smiles": "C[C@@H]1C=CCC(=O)OC[C@H]2O[C@@H](C=C[C@@H]2O)[C@H](C)C=CCC(=O)OC1", "values": [
      {"measurement": "composite z-score", "setting": "[1]", "value": "1 (inactive)"},
      {"measurement": "composite z-score", "setting": "XIP peptide (Xip251-270)", "value": 0.538},
      {"measurement": "z-score", "setting": "[2]", "value": 0.387},
      {"measurement": "z-score", "setting": "[3]", "value": "-0.659 (inactive)"}
    ]},
    {"smiles": "CC(CCN1CCCCc2nc(C)c(C)cc21)=NOC[C@@H](C)[C@H](OCc1ccccc1)C(C)C", "values": [
      {"measurement": "composite z-score", "setting": "[1]", "value": "-0.494 (inactive)"},
      {"measurement": "composite z-score", "setting": "XIP peptide (Xip251-270)", "value": -0.3},
      {"measurement": "z-score", "setting": "[2]", "value": 0.318},
      {"measurement": "z-score", "setting": "[3]", "value": "-2.47 (inactive)"}
    ]},
    {"smiles": "C#CCCCON=C1C[C@@H](O)[C@@H](O)[C@@H]2[C@@H]3C(=O)N(c4ccc(F)cc4F)C(=O)[C@@H]3CC[C@@H]12", "values": [
      {"measurement": "composite z-score", "setting": "[1]", "value": "0.76 (inactive)"},
      {"measurement": "composite z-score", "setting": "XIP peptide (Xip251-270)", "value": 0.0996},
      {"measurement": "z-score", "setting": "[2]", "value": -0.217},
      {"measurement": "z-score", "setting": "[3]", "value": "-3.13 (inactive)"}
    ]}
  ]
}
